Most compounds without a hit are left out; they make up all but 5.4% or so of the library.
VP16 counter: inhibits Gal4-VP16 luciferase reporter, ROR gamma counter-screen. Drosophila S2 Gal4-VP16 UAS-luciferase, luminescence, 20 h. Potency, µM (doses to about 53.6 µM), most hits filed as inhibitors. hit rate 3.5% among 310,000;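 note: Gal4-VP16 expression switched on by copper sulfate through the metallothionein promoter; nearly all actives have a fitted effect of over 50% in size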
CtBP-E1A inh: inhibitors of CtBP/E1A interaction; AlphaScreen GST-E1A/His-CtBP binding, 1536-well; hits give low values; activity change, % (no concentration beside the values); hit rate 0.49% among 340,000; in the data active = activity change below about -65%; inconclusive = mostly about -30% to -63%
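AlphaScreen with 125 nM GST-E1A and 125 nM His-CtBP (5X stocks) in Tris pH 8.0, 300 mM NaCl, BSA, Tween 20, TCEP. Compounds preincubated 2 h at 37 deg C, then glutathione donor/nickel acceptor beads added for 1 h at 37 deg C in dark.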
Six1-Eya2 blk: Six1/Eya2 interaction inhibition; Q15475+O00167; AlphaScreen GST-Six1/His-Eya2 binding, biochemical; hits give low values; activity change, % (test concentration not listed); hit rate 0.56% among 360,000; in the data active = activity change below about -65%; inconclusive = mostly about -30% to -63%
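AlphaScreen luminescence read after one hour at 37 °C in darkness. Pin-transferred compounds met GST-Six1 and His-Eya2 protein (5X stock 250 nM/500 nM) plus glutathione donor and Ni-chelate acceptor beads (5X, 50 ug/mL).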
p53 reactivation: restores transcriptional activity of mutant p53; H1299 p53-A138V BP100-luciferase reporter, luminescence, 24 h; hit rate 0.063% among 320,000; Potency, µM (titrated, usually from 92.2 µM), usual class: activators; AID 504706; note: nearly all actives have a fitted effect of over 45% in size
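p53-null H1299 cells stably carrying temperature-sensitive p53-A138V and a BP100-luciferase reporter were pinned with compounds (4-point, 1:5 series) and held 24 hrs at 37 deg C. Luminescence was read 10 min after detection reagent.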
RORg inh: inhibitors of mouse ROR gamma transcriptional activity; Drosophila S2 Gal4-RORgamma UAS-luciferase reporter, 20 h; Potency, µM (series often up to 53.6 µM), usual class: inhibitors; hit rate 5.4% among 310,000; note: nearly all actives have a fitted effect of over 60% in size
Target sequence (P51450 whole entry, looked up, the tested form may be a part): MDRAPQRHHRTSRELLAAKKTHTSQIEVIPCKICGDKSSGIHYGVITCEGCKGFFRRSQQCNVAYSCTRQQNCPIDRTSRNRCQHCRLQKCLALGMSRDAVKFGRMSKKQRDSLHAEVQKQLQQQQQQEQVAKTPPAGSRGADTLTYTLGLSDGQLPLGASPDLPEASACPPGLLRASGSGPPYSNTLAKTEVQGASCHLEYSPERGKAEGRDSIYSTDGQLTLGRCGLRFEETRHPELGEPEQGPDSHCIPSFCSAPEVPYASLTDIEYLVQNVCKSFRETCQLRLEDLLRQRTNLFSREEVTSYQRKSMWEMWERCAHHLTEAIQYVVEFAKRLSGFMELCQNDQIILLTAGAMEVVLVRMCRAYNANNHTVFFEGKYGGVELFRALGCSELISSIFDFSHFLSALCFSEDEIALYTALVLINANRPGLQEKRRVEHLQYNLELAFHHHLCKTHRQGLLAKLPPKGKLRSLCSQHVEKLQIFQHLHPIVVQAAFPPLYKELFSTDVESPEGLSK
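Luminescence from a UAS-regulated Photinus luciferase reporter in stably transfected Drosophila Schneider cells is measured; decreased signal marks ROR gamma inhibition. Fusion expression is induced by 700 uM copper sulfate for 20 hr.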
Large screens that a line does not name were inactive. Unless noted, calls come from the whole dose curve; as a rule, active = well fitted curve in the direction sought with a large enough effect; inconclusive = small, poorly fitted or top-dose-only effect, or another doubt; inactive = no such curve, though single readings can be large; an effect the other way counts as inactive or inconclusive.

Cc1ccc(OCC(=O)Nc2ccncc2)c(C)c1	VP16 counter 15.8µM
Cc1occc1C(=O)NC1CCCc2ccccc21 (configuration not stated)	VP16 counter inconclusive
Cc1ccc(CC2CC(=O)N(c3nc4ccccc4n3C)C2=O)cc1 (configuration not stated)	VP16 counter inconclusive, RORg inh 12.6µM
O=C(C[n+]1ccc(C(=O)NCc2ccccc2)cc1)c1ccc(F)cc1	none (no result: VP16 counter, p53 reactivation, RORg inh)
COc1ccc(Sc2cc(C(F)(F)F)nc(-c3ccccn3)n2)cc1	VP16 counter 11µM, RORg inh 4µM
Cc1ccoc1C(=O)Nc1ccc2ccccc2c1	VP16 counter inconclusive, p53 reactivation inconclusive, RORg inh inconclusive
O=C(Nc1nccs1)c1sc2ccccc2c1Cl	VP16 counter 5µM, RORg inh 2.2µM
COc1ccc(NC(=O)N2C[C@H]3CON(C)[C@H]3C[C@H]2c2ccc(N3CCCCC3)cc2)cc1	none (no result: VP16 counter, p53 reactivation, RORg inh)
COc1ccc(-c2nn(-c3ccccc3)cc2C(=O)OCC(=O)c2ccc(C)c([N+](=O)[O-])c2)cc1	VP16 counter 18µM, RORg inh inconclusive (no result: CtBP-E1A inh)
Cn1c(CC(=O)Nc2ccccc2C(F)(F)F)c(Sc2ccccc2)c2ccccc21	VP16 counter inconclusive
O=C(CNS(=O)(=O)Cc1ccccc1)NNc1ccccc1	none (no result: VP16 counter, p53 reactivation, RORg inh)
COc1ccc(C(=O)NC(=S)Nc2cccc3nc(C)ccc23)cc1OC	RORg inh inconclusive
CCc1nnc(N/N=C/c2ccccc2F)n1N	RORg inh 11µM
Cn1cc(Br)c(C(=O)NC(=S)N2CCN(c3ccccn3)CC2)n1	VP16 counter 13µM, RORg inh 4µM
COC(=O)[C@@]1(Cc2ccccc2)[C@H]2c3cc(C(=O)N4CCCC4)n(C)c3C[C@H]2CN1C(=O)c1ccccc1	none (no result: CtBP-E1A inh, Six1-Eya2 blk, p53 reactivation)
O=C(Nc1ccc(F)cc1)c1nc(S(=O)(=O)Cc2ccccc2)ncc1Cl	VP16 counter 7.9µM
COc1ccc(C(=O)NC2CC2)cc1OC1CCN(Cc2ccc(NC(C)=O)cc2)CC1	none (no result: p53 reactivation)
O=C(COc1ccccc1Cl)NC1CC1	none
Cc1cccc(OC(C)C(=O)Nc2ccc3c(c2)OCCO3)c1 (configuration not stated)	none (no result: VP16 counter, p53 reactivation, RORg inh)
COc1cc2ccc(C(C)=NNC(N)=S)cc2cc1OC	Six1-Eya2 blk inconclusive (no result: VP16 counter, p53 reactivation, RORg inh)
COC(=O)N/N=C/c1cc(N=Nc2ccccc2Cl)ccc1O	VP16 counter 16µM, RORg inh 4µM
O=S(=O)(NCc1ccccn1)C(F)(F)F	VP16 counter inconclusive, RORg inh 1.41µM
O=S1(=O)N=C(N(CCO)/N=C/c2ccncc2)c2ccccc21	CtBP-E1A inh -78, Six1-Eya2 blk -80
O=C(Nc1nnc(-c2ccc3c(c2)CCCC3)o1)C1COc2ccccc2O1 (configuration not stated)	VP16 counter 7.9µM, RORg inh 3.5µM
COc1ccc(NC(=O)COC(=O)C2CCN(S(=O)(=O)c3ccccc3)CC2)cc1Cl	none (no result: VP16 counter, RORg inh)
CCN(CC)C(=S)NC(=O)c1cccnc1	VP16 counter 5.6µM, RORg inh 2.5µM
CCCCN1CCN=C1N(C)C	none (no result: VP16 counter, RORg inh)
Cc1cc(C)c(S(=O)(=O)Nc2ccc3c4c(cccc24)CC3)c(C)c1	VP16 counter inconclusive, RORg inh 11µM
Cc1sccc1/C=N/NC(=O)c1cccc2ccccc12	VP16 counter inconclusive, RORg inh 11µM
C[C@@H]1CC[C@H]2C(=O)O[C@H](CN=[N+]=[N-])CN2[C@@H]1c1ccc(Br)cc1	none (no result: CtBP-E1A inh, Six1-Eya2 blk, p53 reactivation)
O=C(Nc1nc(OCC(F)(F)F)cnc1/C=C\c1ccccc1)c1ccccc1	none (no result: VP16 counter, p53 reactivation, RORg inh)
O=C(Cn1c(=O)oc2ccccc21)N1CCCC1	none
O=[N+]([O-])c1cc(CN2CCCC2)c2cccnc2c1O	VP16 counter inconclusive, Six1-Eya2 blk -79, RORg inh inconclusive
O=C(Nc1ccc([N+](=O)[O-])cc1)C1COc2ccccc2O1 (configuration not stated)	p53 reactivation inconclusive
COC(=O)c1ccc(NC(=O)C[n+]2ccccc2)cc1	none
O=C(CCN1CCOCC1)N/N=C/c1cc([N+](=O)[O-])ccc1OC(F)F	none
CCN(CC)C(=O)c1ccc2sc([C@H]3C[C@H](O)[C@@H](CO)O3)nc2c1	none (no result: VP16 counter, p53 reactivation, RORg inh)
CC1CCC2C(=O)N3C(CCC(C)[C@@H]3c3cccc(N4CCOCC4)c3)C(=O)N2C1c1cccc(Br)c1 (some centres not stated)	none (no result: CtBP-E1A inh, Six1-Eya2 blk, p53 reactivation)
Clc1cccc(/C(Cc2nc3ccccc3[nH]2)=N\Nc2ccccc2)c1	VP16 counter inconclusive, p53 reactivation inconclusive, RORg inh 35µM
COC(=O)c1ccccc1NCC(=O)c1ccc(OC)cc1	VP16 counter 18µM
Cc1cc(C)cc(NC(=S)N2CCN(S(=O)(=O)c3ccccc3)CC2)c1	VP16 counter inconclusive, RORg inh 11µM
CCOP(=O)(OCC)C(C)(C)NC(=O)Nc1ccc(Cl)c(Cl)c1	none
Cc1ccc(C(c2cc(Br)ccc2O)N2CCSCC2)cc1 (configuration not stated)	none (no result: VP16 counter, RORg inh)
Cc1cc(C)nc(NNC(=O)c2ccccc2O)n1	RORg inh 11µM (no result: CtBP-E1A inh)
CC(C)(C)NC(=O)N1CCCC(C(=O)c2cccc(Cl)c2)C1 (configuration not stated)	none
COc1ccc(/C=C\C(=O)NCC(=O)N/N=C/c2cccc(OC)c2O)cc1	VP16 counter 7.9µM, RORg inh 1.6µM
C#CCn1c(=O)c2c(nc(/C=C/c3cccc(OC)c3)n2C)n(CCCO)c1=O	none (no result: CtBP-E1A inh, Six1-Eya2 blk, p53 reactivation)
CC12CN(NC(=O)c3ccccc3F)C3(C#N)CC1CCC23C (configuration not stated)	none
CC1(C)CC2(CC(c3ccccc3)Oc3cc(O)ccc32)NC(=S)N1 (configuration not stated)	VP16 counter 8.9µM, RORg inh 8.9µM
Cc1ccc(S(=O)(=O)N2C3CC(c4ccccc4)N(S(=O)(=O)c4cccc(Cl)c4)CC3C(=O)C[C@H]2c2ccccc2)cc1 (some centres not stated)	none (no result: VP16 counter, p53 reactivation, RORg inh)
N#C/C(=C/c1ccc(N2CCOCC2)o1)c1ccc(Cl)cc1	VP16 counter 10µM, RORg inh inconclusive
C#CCOC(=O)c1ccccc1C(=O)n1nnc2ccccc21	VP16 counter inconclusive, RORg inh 17.8µM
CCNC(=S)NNC(=O)c1cccs1	RORg inh 11µM
Cc1ccc2c(c1)Cc1nc3ccccc3nc1-2	VP16 counter 14µM, p53 reactivation inconclusive, RORg inh 10µM
CCC(C)NC(=O)c1cc2c(=O)[nH]c3ccc(C)cc3c2s1 (configuration not stated)	none
COc1cc(CNCc2ccccc2Cl)ccc1OCC(=O)NC1CCCCC1	none
C=CCNC(=S)NNC(=O)c1ccccc1	VP16 counter inconclusive, RORg inh inconclusive
O=c1oc2c(CN3CCOCC3)c(O)c(Cl)cc2c2c1CCCC2	RORg inh 11µM

Screens (PubChem BioAssay)
